Only some compounds are listed: those with a hit (about 3.7% of all), similar ones and a draw of the others.
FadD28 FP inh: inhibitors of FadD28 bisubstrate probe binding, primary screen, biochemical, fluorescence polarization, single point. inhibition, % at 12.5 µM. 360,000 tested, 0.22% active. AID 588549, 2011. Mycobacterium tuberculosis FadD28 fatty-acid-AMP ligase; in the data active = inhibition above about 8.5%, passing the limit was not always enough
Mtb FBA inh: Mtb FBA enzyme inhibitors, primary screen, biochemical, fluorescence, strain H37Rv; purified M. tuberculosis FBA, fluorescence read-out; 360,000 tested, 2.3% active; inhibition, % at 1 µM
Target sequence (P9WQA3 whole entry, looked up): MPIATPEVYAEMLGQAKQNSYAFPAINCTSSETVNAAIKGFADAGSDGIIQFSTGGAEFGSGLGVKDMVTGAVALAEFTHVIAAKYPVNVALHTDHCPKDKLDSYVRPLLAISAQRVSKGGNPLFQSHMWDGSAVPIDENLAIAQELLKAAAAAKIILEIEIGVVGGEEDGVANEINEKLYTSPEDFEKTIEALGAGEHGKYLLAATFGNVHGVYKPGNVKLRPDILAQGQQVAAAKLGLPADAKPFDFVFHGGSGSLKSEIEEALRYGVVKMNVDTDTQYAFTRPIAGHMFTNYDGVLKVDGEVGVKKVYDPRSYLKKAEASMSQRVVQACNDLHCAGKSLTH
Mtb betalactam: beta-lactam sensitization of Mtb H37Rv, H37Rv; 330,000 tested, 0.27% active; M. tuberculosis H37Rv growth with meropenem, percent inhibition; inhibition, % at 25 µM; call rule not given here;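 note: growth measured after seven days incubation then overnight dye step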
UGM FP inh: M. tuberculosis UGM enzyme inhibitors, primary screen, biochemical, fluorescence polarization, single point. UDP-galactopyranose mutase (Mycobacterium tuberculosis (strain ATCC 25618 / H37Rv)), …. purified UGM, fluorescence polarization probe displacement. inhibition, % at 10 µM. 320,000 tested, 0.06% active; in the data active = inhibition above about 10%, passing the limit was not always enough
GDH-TPI counter-1: GDH-TPI coupling enzyme inhibitors, primary screen, artefact control for M. tuberculosis FBA inhibitor project, biochemical, absorbance, full deck; GDH-TPI coupled enzyme counterscreen, NADH absorbance; inhibition, % at 4.8 µM; 360,000 tested, 1.2% active; in the data active = inhibition above about 30%
Rv3671c protease: Rv3671c serine protease inhibitors, primary screen, biochemical, fluorescence polarization, M. tuberculosis H37Rv; P9WHR9; inhibition, % at 5.96 µM; 320,000 tested, 0.048% active; AID 2606, 2010; in the data active = inhibition above about 38%;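 note: extracellular domain of Rv3671c used as enzyme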
Mtb FBA inh conf: M. tuberculosis aldolase blockers, biochemical, fluorescence, strain H37Rv, confirmation; AID 651616, 2012; inhibition, % at 1 µM; 5,600 tested, 78% active; purified M. tuberculosis FBA, fluorescence read-out; shares compounds with Mtb FBA inh
GDH-TPI counter-2: GDH-TPI coupling enzyme inhibitors, artefact control for M. tuberculosis FBA inhibitor project, biochemical, fluorescence, high throughput. shares compounds with Mtb FBA inh. GDH-TPI coupled enzyme counterscreen. inhibition, % at 1 µM. 5,600 tested, 81% active. AID 652141, 2013; in the data active = inhibition above about 10%
Numbers stand for hits. Cut-off read from the data, not from the text of the source, unless noted: active = inhibition above about 27%; inactive = the rest.

Results for Cc1csc(=NC(=O)c2ccccc2)n1Cc1ccco1 ?
FadD28 FP inh: inactive; Mtb FBA inh: inactive; Mtb betalactam: inactive; UGM FP inh: inactive; GDH-TPI counter-1: inactive; Rv3671c protease: inactive

What do the screens show for `Nc1nc2c(c(=O)[nH]1)CN(Cc1ccccc1)CC2`?
FadD28 FP inh: inactive; Mtb FBA inh: 53.4; Mtb betalactam: inactive; UGM FP inh: inactive; GDH-TPI counter-1: inactive; Rv3671c protease: inactive; Mtb FBA inh conf: 107.5; GDH-TPI counter-2: 98.7

What do the screens show for `CCc1cc(=O)oc2cc(C)cc(OC(C)C(=O)NCCCN3CCCC3=O)c12` (stereo unspecified)?
FadD28 FP inh: inactive; Mtb FBA inh: 87; Mtb betalactam: inactive; UGM FP inh: inactive; GDH-TPI counter-1: inactive; Rv3671c protease: inactive; Mtb FBA inh conf: inactive; GDH-TPI counter-2: inactive

Results for Nc1ccc(-c2nc3ccccc3o2)cc1 ?
FadD28 FP inh: inactive; Mtb FBA inh: 150; Mtb betalactam: inactive; UGM FP inh: inactive; GDH-TPI counter-1: inactive; Rv3671c protease: inactive

How did Cn1cncc1C#Cc1ccc2cc(CCO)oc(=O)c2c1 do in these assays?
FadD28 FP inh: inactive; Mtb FBA inh: 34.4; Mtb betalactam: inactive; UGM FP inh: inactive; GDH-TPI counter-1: inactive; Rv3671c protease: inactive; Mtb FBA inh conf: active; GDH-TPI counter-2: active

How did COc1cc2c(cc1OC)C(c1cc3ccc(C)cc3[nH]c1=O)N(C(=O)c1ccco1)CC2 (stereo unspecified) do in these assays?
FadD28 FP inh: inactive; Mtb FBA inh: inactive; Mtb betalactam: inactive; UGM FP inh: inactive; GDH-TPI counter-1: inactive; Rv3671c protease: inactive

What do the screens show for `Cc1cc(C(=O)N/N=C/c2cc(Br)c(Br)o2)n[nH]1`?
FadD28 FP inh: inactive; Mtb FBA inh: inactive; Mtb betalactam: inactive; UGM FP inh: inactive; GDH-TPI counter-1: inactive; Rv3671c protease: inactive

How did COCCNC(=O)/C(C#N)=C/c1c(N2CCN(c3ccccc3)CC2)nc2ccccn2c1=O do in these assays?
FadD28 FP inh: inactive; Mtb FBA inh: inactive; Mtb betalactam: inactive; UGM FP inh: inactive; GDH-TPI counter-1: inactive; Rv3671c protease: inactive

How did Cc1csc(=NC(=O)c2ccccc2)n1C do in these assays?
FadD28 FP inh: inactive; Mtb FBA inh: inactive; Mtb betalactam: inactive; UGM FP inh: inactive; GDH-TPI counter-1: inactive; Rv3671c protease: inactive

What do the screens show for `CNc1ccc(-c2ccccc2CO)cn1`?
FadD28 FP inh: inactive; Mtb FBA inh: 51.4; GDH-TPI counter-1: inactive; Mtb FBA inh conf: 45.4; GDH-TPI counter-2: 26.9

How did Cc1ccc(C)c(OCC(=O)Nc2nc3ccc([N+](=O)[O-])cc3s2)c1C do in these assays?
FadD28 FP inh: inactive; Mtb FBA inh: 53.0; Mtb betalactam: inactive; UGM FP inh: inactive; GDH-TPI counter-1: inactive; Rv3671c protease: inactive; Mtb FBA inh conf: inactive; GDH-TPI counter-2: inactive

What do the screens show for `COc1ccc2[nH]c(C(=O)N(Cc3ccccn3)Cc3ccccn3)cc2c1`?
FadD28 FP inh: inactive; Mtb FBA inh: 34; Mtb betalactam: inactive; UGM FP inh: inactive; GDH-TPI counter-1: inactive; Rv3671c protease: inactive; Mtb FBA inh conf: 132; GDH-TPI counter-2: 113

What do the screens show for `CC(C)CCNC(=O)c1cc(-c2ccco2)nc2ccccc12`?
FadD28 FP inh: inactive; Mtb FBA inh: 111.2; Mtb betalactam: inactive; UGM FP inh: inactive; GDH-TPI counter-1: inactive; Rv3671c protease: inactive; Mtb FBA inh conf: active; GDH-TPI counter-2: active

What do the screens show for `COc1ccc2oc(=O)cc(C)c2c1`?
FadD28 FP inh: inactive; Mtb FBA inh: inactive; Mtb betalactam: inactive; UGM FP inh: inactive; GDH-TPI counter-1: inactive; Rv3671c protease: inactive

How did Cc1cccc(C)c1OCC(O)CN(Cc1ccccc1O)C1CCCCC1 (stereo unspecified) do in these assays?
FadD28 FP inh: inactive; Mtb FBA inh: 32.2; Mtb betalactam: inactive; UGM FP inh: inactive; GDH-TPI counter-1: inactive; Rv3671c protease: inactive; Mtb FBA inh conf: 44.4; GDH-TPI counter-2: 30.9

How did CCN(CCCNC(=O)CNC(=O)c1nn(-c2ccc(OC)c(OC)c2)c(=O)c2ccccc12)c1ccccc1 do in these assays?
FadD28 FP inh: inactive; Mtb FBA inh: 27.1; Mtb betalactam: inactive; UGM FP inh: inactive; GDH-TPI counter-1: inactive; Rv3671c protease: inactive; Mtb FBA inh conf: 188.6; GDH-TPI counter-2: 156.0

Results for Cn1cc(C(=O)N2CCC3(CC2)OCCO3)c2c3ccccc3n(C)c2c1=O ?
FadD28 FP inh: inactive; Mtb FBA inh: 39.8; Mtb betalactam: inactive; UGM FP inh: inactive; GDH-TPI counter-1: inactive; Rv3671c protease: inactive; Mtb FBA inh conf: 79.2; GDH-TPI counter-2: 58.7

How did O=C1N=C(N2CCCCC2)SC1=C1CCCCC1 do in these assays?
FadD28 FP inh: inactive; Mtb FBA inh: inactive; Mtb betalactam: inactive; UGM FP inh: inactive; GDH-TPI counter-1: inactive; Rv3671c protease: inactive

How did CC12CCC(=O)N1C(C(=O)N1CCN(c3ccc([N+](=O)[O-])cc3)CC1)CS2 (stereo unspecified) do in these assays?
FadD28 FP inh: inactive; Mtb FBA inh: inactive; Mtb betalactam: inactive; UGM FP inh: inactive; GDH-TPI counter-1: inactive; Rv3671c protease: inactive

How did c1ccc2c(c1)NC(c1ccncc1)n1c-2nc2ccccc21 (stereo unspecified) do in these assays?
FadD28 FP inh: inactive; Mtb FBA inh: 56; Mtb betalactam: inactive; UGM FP inh: inactive; GDH-TPI counter-1: inactive; Rv3671c protease: inactive; Mtb FBA inh conf: inactive; GDH-TPI counter-2: inactive

How did CCOc1ccc2nc(NCCNC(=O)c3cc(OC)c(OC)c(OC)c3)c(C#N)cc2c1 do in these assays?
FadD28 FP inh: inactive; Mtb FBA inh: inactive; Mtb betalactam: inactive; UGM FP inh: inactive; GDH-TPI counter-1: inactive; Rv3671c protease: inactive

How did O=C(NCc1ccccc1)N1CCN(CCO)CC1 do in these assays?
FadD28 FP inh: inactive; Mtb FBA inh: inactive; Mtb betalactam: inactive; UGM FP inh: inactive; GDH-TPI counter-1: inactive; Rv3671c protease: inactive

Results for CCCn1nc(NC(=O)C2CCCO2)c2cc3cccc(C)c3nc21 (stereo unspecified) ?
FadD28 FP inh: inactive; Mtb FBA inh: 37; Mtb betalactam: inactive; UGM FP inh: inactive; GDH-TPI counter-1: inactive; Rv3671c protease: inactive; Mtb FBA inh conf: 179; GDH-TPI counter-2: 149

What do the screens show for `Cc1cccn2cc(-c3ccccc3)nc12`?
FadD28 FP inh: inactive; Mtb FBA inh: inactive; Mtb betalactam: inactive; UGM FP inh: inactive; GDH-TPI counter-1: inactive; Rv3671c protease: inactive

Results for CCCCc1cc(=O)oc2cc(C)cc(OCC(=O)N[C@@H](CSCc3ccccc3)C(=O)O)c12 ?
FadD28 FP inh: inactive; Mtb FBA inh: 46; Mtb betalactam: inactive; UGM FP inh: inactive; GDH-TPI counter-1: inactive; Rv3671c protease: inactive; Mtb FBA inh conf: 128; GDH-TPI counter-2: 99

Screening data (PubChem)
